In PubChem BioAssay (Tox21):
Inconclusive results are not listed. Entries that show only a call come without a potency. The source made the active and inactive calls. Calls follow the shape of the full dose curve.

assay: qHTS assay to identify small molecule agonists of the progesterone receptor (PR) signaling pathway - cell viability counter screen (AID 1346799); conditions: PR-UAS-bla HEK293T viability, CellTiter-Glo luminescence, 16 h; series mostly up to 92.4 µM; also: nearly all actives have a fitted effect of over 45% in size
From the text: National Center for Advancing Translational Sciences [NCATS]
NIH Chemical Genomics Center [NCGC]
U.S. Environmental Protection Agency [EPA]
National Institutes of Environmental Health Sciences [NIEHS]
National Toxicology Program [NTP]
U.S. Food and Drug Administration [FDA]
Progesterone receptor (PR), a nuclear hormone receptor, plays an important role in development, metabolic homeostasis and reproduction. It is activated by the steroid hormone progesterone. Endocrine disrupting chemicals (EDCs) and their interactions with steroid hormone receptors like PR causes disruption of normal endocrine function. To identify the compounds that stimulate PR signaling, a PR-UAS-bla GripTite cell line i.e. PR-UAS-bla HEK293T (Invitrogen, Carlsbad, CA, USA) containing a beta-lactamase reporter gene under the control of an UAS response element was used to screen Tox21 10K compound library. The cytotoxicity of the Tox21 compound library against the PR-bla cell line was tested in parallel by measuring the cell viability using CellTiter-Glo assay in the same wells.
Tox21 Assay Protocol Summary:
PR-UAS-bla HEK293T cells were dispensed at 3,000 cells/5 uL of assay medium containing 2% charcoal stripped FBS per well into black wall/clear-bottom 1536-well plates using a Multidrop Combi (ThermoFisher Scientific, Waltham, MA) dispenser. After the assay plates were incubated at a 37C and 5% CO2 for 6 hr, 23 nL of compounds dissolved in DMSO, positive controls or DMSO only was transferred to the assay plate by a Pintool station (Kalypsys, San Diego, CA). The plates were incubated at 37C and 5% CO2 for 16 hr. Then 1 uL of LiveBLAzer B/G FRET substrate was added using a Flying Reagent Dispenser (FRD, Aurora Discovery, San Diego, CA), the plates were incubated at room temperature for 2 hours, and fluorescence intensity was measured by an Envision plate reader (PerkinElmer, Shelton, CT). For cell viability readout that measures cytotoxicity, 4 uL/well of CellTiter-Glo reagent was added into the assay plates using a FRD. After 30 min incubation at room temperature, the luminescence intensity in the plates was measured using a ViewLux (PerkinElmer) plate reader.
Potency is read from the fitted curve at half-maximal effect.

SMILES | Potency
CC(C)C=O | inactive
O=C1c2ccccc2C(=O)C1c1nc2ccccc2c(Br)c1O | inactive
C=C/C(C)=C/C/C=C(\C)CCC=C(C)C | inactive
Cc1ccccc1S | inactive
CC1CC(OC(=O)C(O)c2ccccc2)CC(C)(C)N1C (stereo not given) | inactive
CCOC(=O)/C=C/C(=O)OCC | inactive
COc1ccc(OC(=O)N(CC(=O)O)Cc2ccc(OCCc3nc(-c4ccccc4)oc3C)cc2)cc1 | inactive
Cc1cscn1 | inactive
CC1=C(CC=O)C(C)(C)CCC1 | inactive
CC(C)C(O)(c1ccc(OC(F)(F)F)cc1)c1cncnc1 (stereo not given) | inactive
CC(CO)CO | inactive
N#CCc1ccc(Cl)cc1Cl | inactive
O=C(O)c1ccc(OCCCOc2ccc(C(=O)O)cc2)cc1 | inactive
CC1(C)S[C@@H]2[C@H](NC(=O)C(c3ccccc3)S(=O)(=O)O)C(=O)N2[C@H]1C(=O)O (stereo not given in full) | inactive
C(=C\c1ccccc1)/c1ccccc1 | inactive
C[C@]1(Cn2ccnn2)[C@H](C(=O)O)N2C(=O)C[C@H]2S1(=O)=O | inactive
C[C@@H]1CC(=O)NN=C1c1ccc(NN=C(C#N)C#N)cc1 | inactive
O=C=Nc1ccc(Cl)c(Cl)c1 | 23.9 µM (active)
OC(CCN1CCCC1)(c1ccccc1)C1CCCCC1 (stereo not given) | inactive
CCCCCCCC/C=C\CCCCCCCCCCCC(=O)O | inactive

SMILES | Potency
C[C@@H]1CN(CCCn2c3ccccc3c3ccccc32)C[C@H](C)N1 | 11.9 µM (active)
c1ccc2c(c1)CCc1ccccc1N2 | inactive
COc1ccccc1N1CCN(CCCCNC(=O)c2ccc(-c3ccc(C(C)=O)cc3)cc2)CC1 | inactive
CNC(=O)c1cnn(-c2nc(N)c3ncn([C@@H]4O[C@H](CO)[C@@H](O)[C@H]4O)c3n2)c1 | inactive
Cc1cc(O)c(C)c(C)c1O | inactive
CCC=CC#N | inactive
CN1C(C(=O)Nc2ccccn2)=C(O)c2sccc2S1(=O)=O | inactive
O=c1cc(-c2ccccc2)oc2ccc3ccccc3c12 | 19.3 µM (active)
O=c1[nH]ncc2ccccc12 | inactive
O=c1[nH]c2ccc(Cl)cc2o1 | inactive
O=C1c2ccccc2C(=O)C1c1ccc(Br)cc1 | inactive
CO[C@]1(NC(=O)CSC(F)F)C(=O)N2C(C(=O)O)=C(CSc3nnnn3CCO)CO[C@H]21 | inactive
CC(C)=CCC1C(=O)N(c2ccccc2)N(c2ccccc2)C1=O | inactive
C=CC(=O)OCC1CC2CC1C1CCC(COC(=O)C=C)C21 (stereo not given) | inactive
COC(=O)CS | inactive
CCCC(=O)C(=O)O | inactive
CCCCCC[C@@H](O)C/C=C\CCCCCCCC(=O)OCC(O)CO (stereo not given in full) | inactive
Cc1[nH]cnc1CN1CCc2c(c3ccccc3n2C)C1=O | inactive
COc1ccccc1N1CCN(CC(O)COc2cccc3ccccc23)CC1 (stereo not given) | 33.5 µM (active)
NCCNCCO | inactive
